Screening data (PubChem BioAssay)
Only some compounds are listed: those with a hit (about 4.5% of all), similar ones and a draw of the others.
tim23-1 inh – growth inhibitors of tim23-1 mutant yeast, primary screen, luminescence, uHTS | actives 1.3% (n = 330,000) | inhibition, % at 20 µM | S. cerevisiae tim23-1 growth, BacTiter-Glo luminescence, 24 h;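 active = growth inhibition of the mutant yeast at or above 50%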;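 also: temperature-sensitive mutant grown at 25 °C; plate controls were DMSO-treated mutant yeast for no effect and medium wells lacking yeast for full effect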
SKKanGAS inh – S. pyogenes SKKanGAS growth inhibitors in kanamycin, primary screen, streptokinase expression inhibitor project, SKKanGAS strain, BacTiter-Glo luminescence; AID 1662, 2009; inhibition, % at 7.5 µM; 6 h; actives 1.3% (n = 300,000);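 active = mean replicate score, as percent of positive control median, at least 50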;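 also: strain carries kanamycin resistance gene driven by streptokinase promoter and grows in 40 µg/ml kanamycin; loss of luminescence reflects streptokinase promoter inhibition or plain growth inhibition; 0% = median of DMSO wells and 100% = positive control at its reference dose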
NALP3 yeast inh – NALP3 inflammasome inhibitors in reconstituted yeast, primary screen, luminescence, uHTS; actives 0.39% (n = 330,000); inhibition, % at 10 µM; AID 2825, 2010; Yeast reconstituted NLRP3/ASC/caspase-1, beta-gal luminescence, 24 h;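 active = inhibition of 50% or more; inactive = inhibition below 50%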;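 also: plate controls were induced DMSO wells for no effect and uninduced yeast grown without galactose for full effect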
TIM10 inh – growth inhibitors of isogenic TIM10 control yeast, primary screen, counter-screen for tim10-1 yeast inhibitor project, luminescence, uHTS; S. cerevisiae TIM10 strain growth, BacTiter-Glo luminescence, 24 h; AID 463195, 2010; inhibition, % at 10 µM; actives 1.4% (n = 330,000);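 active = inhibition of 40% or more at the single tested concentration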;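 also: wild-type TIM10 isogenic control strain grown at permissive 25 °C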
PfHsp90 yeast 2 – growth inhibition of PfHsp90-expressing yeast, primary screen, antimalarial PfHsp90 inhibitor project, S. cerevisiae, BacTiter-Glo luminescence, single point, set 2; BacTiter-Glo ATP, 48 h; yeast lacking PDR1 and PDR3 efflux regulators; inhibition, % at 9.4 µM; actives 0.32% (n = 310,000); AID 504621, 2011;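 active = every replicate shows inhibition above about 80%, whatever the replicate mean, limit read from the data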;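 also: 0% = DMSO neutral controls and 100% = 20 µM radicicol positive controls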
tim10-1 inh – growth inhibitors of tim10-1 mutant yeast, primary screen, luminescence, uHTS; S. cerevisiae tim10-1 ts strain growth, BacTiter-Glo, 24 h; inhibition, % at 20 µM; actives 2.2% (n = 330,000);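 active = inhibition of at least 40%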;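 also: mutant grown at 25 °C; 0% = DMSO wells with yeast and 100% = wells holding no yeast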
tim10-1 confirm – growth inhibitors of tim10-1 mutant yeast, confirmation, single concentration, luminescence, S. cerevisiae. actives 56% (n = 7,400). AID 463213, 2010. shares compounds with tim10-1 inh. inhibition, % at 20 µM. S. cerevisiae tim10-1 ts strain growth, BacTiter-Glo, 24 h;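 active = inhibition of yeast growth at or above a set limit in either of two repeat tests at 20 µM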;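 also: tim10-1 mutant grown at permissive 25 °C to find synthetic lethal compounds; 0% = DMSO yeast wells and 100% = medium wells without yeast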
tim10 confirm – growth inhibitors of wild-type TIM10 yeast, confirmation, counter-screen for tim10-1 synthetic lethality project, single concentration, luminescence, S. cerevisiae; inhibition, % at 10 µM; actives 63% (n = 4,600); S. cerevisiae tim10 strain growth, BacTiter-Glo luminescence, 24 h; shares compounds with TIM10 inh;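 active = inhibition of yeast growth at or above a set limit in either of two replicates at 10 µM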;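 also: this counterscreen used the strain with wild-type TIM10; 0% = yeast with DMSO and 100% = medium wells lacking yeast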
tim23-1 confirm – tim23-1 mutant yeast growth inhibitors, confirmation, luminescence, single concentration. shares compounds with tim23-1 inh. S. cerevisiae tim23-1 growth, BacTiter-Glo luminescence, 24 h. inhibition, % at 20 µM. actives 83% (n = 4,400);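 active = inhibition above about 39% in either of two replicate wells at 20 µM, limit read from the data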;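 also: temperature-sensitive tim23-1 mutant grown at 25 °C; 0% = DMSO wells with yeast and 100% = medium wells without yeast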
Numbers without * were called inactive; · = no result given.

SMILES | tim23-1 inh | SKKanGAS inh | NALP3 yeast inh | TIM10 inh | PfHsp90 yeast 2 | tim10-1 inh | tim10-1 confirm | tim23-1 confirm | others
CCn1c(C)nc2cc(-c3nc4n(n3)Cc3ccccc3-4)ccc21 | 65* | 65* | 10 | 54* | 55 | 60* | 51* | 68* | tim10 confirm=49*
Fc1ccc(NC(=S)Nc2ccc(F)c(Cl)c2)cc1Cl | 72* | 64* | 10 | 53* | -15 | 71* | 61* | 65* | tim10 confirm=-15
COc1ccc2nc(NC(C)=O)sc2c1 | 13 | 8 | 5 | 2 | 11 | 14 | · | ·
Cc1ccc(CC(=O)O/N=C(\N)Cc2ccc([N+](=O)[O-])cc2)cc1 | 44 | -2 | 33 | 60* | -7 | 73* | 77* | · | tim10 confirm=63*
Cc1cc(C)c(OCC(=O)OCC(=O)NCCC2=CCCCC2)c(C)c1 | 18 | 2 | 24 | 7 | -16 | 19 | · | ·
CCCN(CC(=O)Nc1ccccc1OC)C(=O)CNC(=O)c1ccc(C)s1 | · | · | · | · | 8 | · | · | ·
COc1cc(/C=N/NC(=O)c2cccc(N3CCCC3=O)c2)ccc1O | 14 | 0 | -14 | 4 | -3 | 17 | · | ·
Cc1ccc(C)c(S(=O)(=O)N2CCN(C(=O)CCCc3c[nH]c4ccccc34)CC2)c1 | 14 | 15 | -1 | 6 | -12 | 21 | · | ·
CCC(C)NC(=O)CCS(=O)(=O)c1ccc2c(c1)n(C)c(=O)c(=O)n2C (configuration not stated) | 3 | 3 | 14 | -3 | 11 | -22 | · | ·
CC(=O)Nc1ccc2nc(NC(=O)c3cccs3)sc2c1 | 11 | -8 | -1 | 23 | 37 | 24 | · | ·
CN1/C(=C\C(=O)Nc2ccc(Cl)cc2)C(C)(C)c2ccccc21 | 68* | 69* | 18 | 59* | 37 | 52* | 62* | 78* | tim10 confirm=54*
CCC(=O)NC(c1ccc(Cl)cc1Cl)c1ccc2cccnc2c1O (configuration not stated) | 61* | 64* | 10 | 6 | 111* | 48* | 25 | 52*
COc1cc(/C=C/C(=O)c2ccc([N+](=O)[O-])o2)ccc1O | 96* | 72* | 49 | 97* | 112* | 96* | 97* | 99* | tim10 confirm=99*
O/C=c1\ccc2cccc3nc(C(F)(F)F)nc1c23 | 50* | 15 | 3 | 52* | 8 | 63* | 54* | 50* | tim10 confirm=51*
CC(C)N(CC(=O)Nc1ccc(Cl)cc1C(F)(F)F)C(=O)CCl | 55* | -2 | 12 | 67* | 0 | 47* | 59* | 54* | tim10 confirm=56*
COc1ccccc1NC(c1cccnc1)c1ccc2cccnc2c1O (configuration not stated) | 32 | 5 | 7 | -12 | 10 | 22 | · | ·
COc1ccc(/C=C2\COc3ccccc3C2=O)cc1OC | 70* | -5 | 36 | 50* | 14 | 57* | 57* | 58* | tim10 confirm=12
Cn1nc(C(=O)Nc2nc(-c3ccccn3)cs2)c2ccccc2c1=O | 23 | · | 29 | 6 | -13 | 23 | · | ·
NNC(=O)c1nc(-c2ccccc2)cc(-c2ccccc2)n1 | 63* | 11 | 16 | 20 | -11 | 42* | 10 | 67*
Cc1cccc(NC2=C/C(=N/S(=O)(=O)c3cccs3)c3ccccc3C2=O)c1 | · | · | · | · | -4 | · | · | ·
Cc1ccccc1-c1n[nH]c(=S)o1 | 10 | 1 | 19 | -7 | -7 | 11 | · | ·
N#C/C(=C\c1ccc[nH]1)Sc1nc2ccccc2s1 | 54* | -7 | 20 | 14 | -32 | 42* | 30* | 48*
C/C(=N\OC(=O)Nc1ccc(Cl)cc1)c1ccc(F)c(F)c1 | 57* | 7 | 27 | 14 | -15 | 51* | 54* | 59*
CCn1c(=O)c2ccccc2n(CC(=O)NCCC2=CCCCC2)c1=O | 4 | 8 | 14 | 14 | 23 | -9 | · | ·
CCOC(=O)Cc1csc(NC(=S)NC(=O)CC(C)C)n1 | 55* | -10 | -47 | 42* | -29 | 50* | 47* | 56* | tim10 confirm=39*
SMILES | tim23-1 inh | SKKanGAS inh | NALP3 yeast inh | TIM10 inh | PfHsp90 yeast 2 | tim10-1 inh | tim10-1 confirm | tim23-1 confirm | others
COC(=O)c1ccc(C(=O)NC2CCSc3ccccc32)cc1 (configuration not stated) | 9 | 2 | 36 | 28 | 9 | -1 | · | ·
O=C(COC(=O)c1ccc([N+](=O)[O-])s1)c1ccc[nH]1 | 64* | · | 36 | 79* | -22 | 63* | 71* | 58* | tim10 confirm=84*
CC(=O)NC(=S)Nc1sc2c(c1C#N)CCCCC2 | · | 11 | · | · | -78 | · | · | ·
CC(=O)Oc1oc(-c2ccccc2)nc1C=Nc1ccccc1 | 77* | 1 | 12 | 41* | -7 | 53* | 49* | 76* | tim10 confirm=44*
Cc1nn2c(NCCCn3ccnc3)cc(C(C)C)nc2c1-c1ccccc1 | -10 | 15 | 9 | 29 | 35 | 23 | · | ·
CC(=O)OCCCNc1cc(Sc2ccc(C)cc2)c2nonc2c1[N+](=O)[O-] | -8 | -6 | 42 | -4 | 12 | -19 | · | ·
Nc1c(N(Cc2ccco2)C(=O)c2cccc(Cl)c2)c(=O)[nH]c(=O)n1Cc1ccccc1 | 4 | · | 20 | -1 | -6 | 2 | · | ·
COc1ccccc1CNC(=O)/C(C#N)=C/c1ccc(OC)c(OC)c1OC | 53* | -9 | 14 | 24 | 13 | 46* | 45* | -23
Cc1ccc2nc(Cl)c(/C=C/C(=O)c3ccco3)cc2c1 | 64* | -5 | 18 | 51* | 12 | 44* | 28 | 50* | tim10 confirm=52*
CC1(C)OC(=O)C=C[C@]2(C)[C@H]3CC[C@@]4(C)[C@H](C(=O)O)OC(=O)[C@H]5O[C@]54[C@]3(C)C(=O)C[C@@H]12 | 10 | · | 1 | 1 | -11 | -16 | · | ·
